Experimental data: PubChem BioAssay (NCATS)
Results filed as inconclusive are left out. Calls of active or inactive are those of the source. The call rests on the fitted dose curve; in most records, active means well fitted cell-killing curve with a large enough effect; inconclusive means small, poorly fitted or top-dose-only effect; inactive means flat fitted curve, though single readings scatter.

assay: qHTS assay to identify small molecule inhibitors of chordoma cells - UCH-2 (AID 1259356); conditions: UCH-2 chordoma viability, CellTiter-Glo ATP luminescence, 48 h; series mostly up to 46.1 µM; activity change, negative = inhibition: at the top concentration
On the % scale 0 is the no-effect control and ±100 the full control effect; potency means the concentration at half of the fitted maximal effect.

| Compound | activity change, negative = inhibition | Potency |
| --- | --- | --- |
| C[Se]CCC(N)C(=O)O (stereo unspecified) | -1.86% (inactive) |  |
| CN1C(C(=O)Nc2ccccn2)=C(O)c2sccc2S1(=O)=O | -9.39% [at 20.6 µM] (inactive) |  |
| CCCCCCCCCCCCCCCCCCCCCCO | -0.0798% (inactive) |  |
| NNc1nncc2ccccc12 | -0.708% [at 20.6 µM] (inactive) |  |
| CN(C)c1ccc2nc3ccc(=[N+](C)C)cc-3sc2c1 |  | 14.6 µM (active) |
| O=C(c1ccccc1)c1ccc2n1CCC2C(=O)O (stereo unspecified) | -8.07% [at 20.6 µM] (inactive) |  |
| COc1cc(OC)c(C(=O)CCCN2CCCC2)c(OC)c1 | -1.12% [at 20.6 µM] (inactive) |  |
| COC1=C(OC)C(=O)C(CCCCCCCCCCO)=C(C)C1=O | -36.3% (inactive) |  |
| Cc1cccc(CN2CCN(C(c3ccccc3)c3ccc(Cl)cc3)CC2)c1 (stereo unspecified) | 6.78% [at 20.6 µM] (inactive) |  |
| Cc1c(OCC(F)(F)F)ccnc1CS(=O)c1nc2ccccc2[nH]1 (stereo unspecified) | -9.99% (inactive) |  |
| CCc1nc(N)nc(N)c1-c1ccc(Cl)cc1 | 0.509% (inactive) |  |
| CC1=C(C)C(=O)C(C(CCCCCC(=O)O)c2ccccc2)=C(C)C1=O (stereo unspecified) | -0.0463% (inactive) |  |
| N=C(N)c1ccc2cc(OC(=O)c3ccc(N=C(N)N)cc3)ccc2c1 | 5.83% (inactive) |  |
| CC(C)Oc1ccc2c(=O)c(-c3ccccc3)coc2c1 | -12.8% (inactive) |  |
| COc1cc2nc(N3CCN(C(=O)C4CCCO4)CC3)nc(N)c2cc1OC (stereo unspecified) | -1.68% (inactive) |  |
| O=C(O)c1cccnc1Nc1cccc(C(F)(F)F)c1 | 0.814% (inactive) |  |
